G9a inh: G9a (human) methyltransferase inhibition; Q96KQ7; G9a H3K9 monomethylation, AlphaScreen, 2 h; Potency, µM (titrated, usually from 102 µM), inactives show top-dose activity, negative = inhibition, usual class: inhibitors; hit rate 8.8% among 350,000; further: on the % scale 0 is the no-effect control and ±100 the full control effect; nearly all actives have a fitted effect of over 75% in size
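Signal arises when biotinylated H3K9 peptide, once monomethylated, bridges streptavidin donor and antibody-captured acceptor beads. Enzyme at 20 nM was preincubated 15 min with test compounds; peptide 500 nM and SAM 20 uM then reacted for 2 h.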
BAZ2B block: inhibitors of human BAZ2B bromodomain | Potency, µM (top dose mostly 114 µM), without a hit: at the top dose activity change, negative = inhibition, usual class: inhibitors | Q9UIF8 | hit rate 4.4% among 360,000 | AlphaScreen BAZ2B-H3K14Ac peptide displacement; further: on the % scale 0 is the no-effect control and ±100 the full control effect; nearly all actives have a fitted effect of over 60% in size
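Multi-concentration screen (max 110 uM) measuring displacement of acetylated histone H3 peptide from BAZ2B by AlphaScreen, using 50 nM protein, 50 nM peptide and 10 ug/mL streptavidin donor plus Ni-chelate acceptor beads.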
HP1b binding inh: blocks HP1-beta chromodomain binding to methylated histone tails. P83916. AlphaScreen HP1-beta / biotin-H3K9me3 peptide binding. Potency, µM (titrated, usually from 114 µM), inactives show at the top dose activity change, negative = inhibition, actives largely listed as inhibitors. hit rate 0.56% among 390,000; further: nearly all actives have a fitted effect of over 70% in size
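AlphaScreen: HP1-beta (50 nM) preformed 30 min with biotin-H3(1-18)K9me3 peptide (50 nM) in PBS pH 7.4, 0.01% Tween-20. Compound added for 30 min at RT, then streptavidin donor/nickel chelate acceptor beads (10 ug/mL) for 30 min.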
JMJD2A Tudor: inhibitors of human JMJD2A Tudor domain; AID 504339; Potency, µM (doses to about 114 µM), for the others: at the highest dose activity change, negative = inhibition, most hits filed as inhibitors; O75164; AlphaScreen JMJD2A-Tudor / H3K4me3 peptide binding; hit rate 4.4% among 390,000; further: on the % scale 0 is the no-effect control and ±100 the full control effect; nearly all actives have a fitted effect of over 50% in size
Target sequence (O75164 whole entry, looked up, the tested form may be a part): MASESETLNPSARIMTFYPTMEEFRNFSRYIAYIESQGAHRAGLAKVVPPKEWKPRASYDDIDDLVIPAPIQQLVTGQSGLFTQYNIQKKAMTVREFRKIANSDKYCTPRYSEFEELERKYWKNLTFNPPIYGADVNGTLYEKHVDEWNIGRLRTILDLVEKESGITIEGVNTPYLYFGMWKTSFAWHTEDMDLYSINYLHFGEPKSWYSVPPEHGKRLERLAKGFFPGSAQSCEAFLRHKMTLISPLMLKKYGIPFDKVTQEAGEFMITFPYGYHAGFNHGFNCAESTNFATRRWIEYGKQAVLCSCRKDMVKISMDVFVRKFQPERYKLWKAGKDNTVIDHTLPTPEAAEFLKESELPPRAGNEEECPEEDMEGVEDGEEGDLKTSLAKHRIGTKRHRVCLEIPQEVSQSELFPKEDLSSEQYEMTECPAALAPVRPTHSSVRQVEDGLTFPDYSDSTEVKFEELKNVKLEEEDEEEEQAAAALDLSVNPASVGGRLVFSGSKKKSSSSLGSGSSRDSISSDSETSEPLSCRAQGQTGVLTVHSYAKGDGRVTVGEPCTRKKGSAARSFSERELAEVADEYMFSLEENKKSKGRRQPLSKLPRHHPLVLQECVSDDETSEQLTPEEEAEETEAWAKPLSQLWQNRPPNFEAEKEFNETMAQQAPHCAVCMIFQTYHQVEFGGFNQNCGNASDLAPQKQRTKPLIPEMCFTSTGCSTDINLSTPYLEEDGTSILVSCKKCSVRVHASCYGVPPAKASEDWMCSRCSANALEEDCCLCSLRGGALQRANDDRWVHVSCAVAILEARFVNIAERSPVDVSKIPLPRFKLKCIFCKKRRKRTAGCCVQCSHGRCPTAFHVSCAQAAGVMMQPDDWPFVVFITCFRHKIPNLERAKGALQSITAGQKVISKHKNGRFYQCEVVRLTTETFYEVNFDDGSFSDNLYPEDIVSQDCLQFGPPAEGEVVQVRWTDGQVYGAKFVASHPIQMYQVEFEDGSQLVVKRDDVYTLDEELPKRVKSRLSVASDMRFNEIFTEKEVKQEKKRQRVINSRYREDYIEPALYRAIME
GLS inh: inhibitors of human glutaminase (GLS) | O94925 | GLS enzymatic activity, qHTS titration | Potency, µM (highest dose often 45.5 µM), for inactives: at the top dose activity change, negative = inhibition, usual class: inhibitors | hit rate 0.21% among 410,000 | AID 624170; further: on the % scale 0 is the no-effect control and ±100 the full control effect
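Enzyme dispensed in phosphate buffer (45 mM, pH 8.2, 0.02% Tween-20), compounds pinned in, then 1 mM L-glutamine solution and the glutamate oxidase–HRP–Amplex Red mix added; fluorescence read immediately and again after 30 min at room temperature.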
* hit, by the source's call; ? = inconclusive; . = no result given; [ ] = another dose, or the depositor's remark. An excerpt weighted towards active compounds, which were near 10% of everything screened. The call rests on the fitted dose curve; in most records, active means well fitted curve in the direction sought with a large enough effect; inconclusive means small, poorly fitted or top-dose-only effect, or another doubt; inactive means no such curve, though single readings can be large; an effect the other way counts as inactive or inconclusive. Potency means the concentration at half of the fitted maximal effect.

SMILES	G9a inh	BAZ2B block	HP1b binding inh	JMJD2A Tudor	GLS inh
CC1CCc2nc3ccc(S(=O)(=O)N4CCC(C(=O)N5CCCCC5)CC4)cc3c(C(=O)O)c2C1 (configuration not stated)	44.7µM*	-5.7%	35.0%	-15.9%	-12.6%
CCCCn1c(O)c(N=Nc2ccccn2)c2ccccc21	40.9%[59 µM]	0.4%	91.9%	17.4%	4.8%
COc1ccccc1/C=N/N1CCN(c2ccc(Cl)cc2)CC1	4.6%[0.501 µM]	50.1µM*	19.9%	39.8µM*	4.7%
COc1ccc(OCC(=O)N/N=C2\CCCCc3ccccc32)cc1	-6.8%	-31.2%	8.3%	14.1µM*	?
C=CCn1c(N)c(C(=O)NCCC2=CCCCC2)sc1=S	?	39.8µM*	?	?	-7.3%
CCC(=O)Nc1nnc(CCc2ccccc2)s1	15.6%[59 µM]	-2.2%	29.4%	-4.9%	0.3%
Cc1ccc(C(=O)Oc2ccc(/C=N/NC(N)=O)cc2)cc1	28.2µM*	?	37.0%	-7.2%	-11.4%
COCc1cc(Sc2ccc(Cl)cc2)nc(C)n1	2.8%	2.6%	52.9%	11.7%	1.4%
c1ccc(-c2csc(NC3=NCCCCC3)n2)cc1	13.9%[59 µM]	-37.6%	24.8%	-9.1%	-3.6%
Cc1cc2c(cc1C)/C(=N/NC(=O)c1ccccn1)CCC2	.	50.1µM*	53.7%	-5.6%	12.7%
COc1ccc(CN2CCCC(C(=O)N3CCCC3)C2)c(OC)c1OC (configuration not stated)	.	.	.	.	-8.1%
O=C(CSc1ncn[nH]1)c1ccccc1	3.16µM*	?	-70.3%	25.1µM*	-1.3%
S=c1[nH]nc(COc2cccc3ccccc23)n1Cc1ccccc1	-30.4%	-8.4%	28.8%	-12.7%	5.5%
CC(C(=O)Nc1ccccc1)n1nnc2sc3c(c2c1=O)CCCC3 (configuration not stated)	15.8µM*	-15.7%	2.3%	-30.5%	7.1%
COc1ccc(Nc2nc3ccc(OC)cc3s2)cc1	39.8µM*	56.2µM*	-27.1%	?	-20.8%
O=C(COC(=O)c1ccccc1O)Nc1ccc(S(=O)(=O)N2CCCCC2)cc1	?	-22.1%	16.1%	-15.3%	-5.7%
CC(=O)Nc1ccc(S(=O)(=O)NCc2ccccn2)cc1	12.6%[59 µM]	6.1%	-3.6%	5.01µM*	9.2%
O=c1cnnc(N/N=C/c2cccs2)[nH]1	.	79.4µM*	15.9%[57 µM]	-28.0%	4.3%
Cc1ccc(S(=O)(=O)N2CCN(C)CC2)c(C)c1	-6.0%	-2.3%	30.5%	-12.7%	-1.8%
Cc1noc(C)c1COc1ccc(C(=O)OCC(=O)N2CC3(C)CC2CC(C)(C)C3)cc1 (configuration not stated)	10.1%[12.7 µM]	-8.2%	7.9%	-19.2%	7.5%
Cc1nc2ccccc2n1Cc1ccccc1	.	-0.1%	25.2%	-15.0%	-5.1%
O=C(N/N=C/C(Br)=C/c1ccccc1)c1ccccc1F	-41.4%	-15.7%	21.5%	-27.0%	-8.0%
O=C(CSc1nnc(-c2ccco2)o1)c1ccc(F)c(F)c1	1.8%	6.7%	35.5%	-13.5%	1.6%
CCS(=O)(=O)Nc1cccc(C2=NN(S(=O)(=O)c3ccc(C)cc3)C(c3cccs3)C2)c1 (configuration not stated)	10.4%[59 µM]	1.5%	9.7%	-21.2%	3.8%
Cc1cc(-c2ccccc2)nc2oc(C(=O)NN)c(N)c12	24.1%[59 µM]	-20.2%	36.6%	-20.7%	-8.2%
SMILES	G9a inh	BAZ2B block	HP1b binding inh	JMJD2A Tudor	GLS inh
Cn1c(O)c(N=NC(=S)Nc2ccccc2F)c2cc(S(=O)(=O)N3CCOCC3)ccc21	31.6µM*	4.5%	-4.4%	?	14.1%
CC(NCc1ccc(F)cc1)C(=O)NC1CCCCC1 (configuration not stated)	.	-2.3%	?	?	0.2%
CCOC(=O)c1cnc(SCC(=O)Nc2ccc(N3CCOCC3)cc2)nc1N	25.1µM*	2.5%	.	.	.
CCC(=O)N1CCc2cc(S(=O)(=O)CCC(=O)Nc3cc(Cl)ccc3OC)ccc21	12.6µM*	.	8.0%	14.1µM*	9.8%
Cc1cc(C(=O)CSc2nnnn2C)c(C)n1CCc1ccc(F)cc1	21.5%	4.5%	26.2%	-10.6%	-11.3%
CC(=O)c1c(C)[nH]c(=S)c(C#N)c1-c1ccc(Cl)cc1	4.47µM*	-17.9%	14.3%	?	24.5%
CCC(=O)NC(c1ccccc1)c1c(O)ccc2ccccc12 (configuration not stated)	4.9%	-3.9%	14.6%	-28.7%	6.2%
COc1ccc(S(=O)(=O)N2CC(=O)Nc3ccccc32)cc1C	24.8%	-4.2%	29.7%	-13.8%	-6.7%
O=[N+]([O-])c1ccccc1S(=O)(=O)NC1CC2CCC1C2 (configuration not stated)	3.0%	7.6%	24.3%	-19.9%	-3.7%
O=C(c1ccc(-c2ccccc2Cl)o1)N1CCCCCCC1	.	.	?	115.8%	-2.4%
O=C(CSc1ccc2c(c1)OCCO2)NCc1ccco1	50.1µM*	?	24.0%	-16.7%	6.5%
CC12CN(C(=O)c3ccc(Cl)cc3)C3(C#N)CC1CCC23C (configuration not stated)	-0.8%	-1.3%	30.1%	3.0%	-2.9%
O=C(COc1coc(CN2CCc3ccccc3C2)cc1=O)Nc1ccc(Cl)cc1	-10.1%[0.501 µM]	-18.1%	28.8%	-26.0%	-1.6%
O=C1c2ccccc2-c2onc3c(Br)cc(NC4CCCCC4)c1c23	-32.9%[59 µM]	-25.3%	-8.4%	-33.8%	-1.8%
O=C1NC(c2ccccc2)=C(c2ccc3ccccc3n2)C(c2ccncc2)N1 (configuration not stated)	50.1µM*	0.9%	8.2%	-23.3%	-3.6%
CN(C)CCC(=O)c1cccc(Br)c1	2µM*	-22.3%	?	-22.2%	3.1%
COc1cccc(CNC(=O)C2CCN(S(=O)(=O)c3ccc4c(c3)NC(=O)C(C)S4)CC2)c1 (configuration not stated)	-3.3%	-14.7%	31.5%	-9.0%	4.9%
Cc1cc(N2C(=O)C(O)=C(C(=O)c3cc4ccccc4o3)C2c2ccc(OC(C)C)cc2)no1 (configuration not stated)	35.5µM*	-15.9%	15.0%	-3.1%	-0.2%
COc1ccc(CCNC(=O)CC(Cc2ccc(C)cc2)C(=O)O)cc1OC (configuration not stated)	-5.9%	0.1%	10.9%	-18.5%	3.6%
Cc1cc(C)c(-n2c(C)cc(/C=C3/NC(=O)NC3=O)c2C)c(C)c1	?	50.1µM*	?	?	4.3%
O=C(c1cccc(F)c1)N1CCN(C2CCCCC2)CC1	22.4µM*	50.1µM*	?	22.4µM*	26.2%
